From PubChem BioAssay
For some assays here: Entries with a potency or affinity are not part of this list. Active and inactive are the calls of the source. Unless noted, no rule for the calls is given here.

How the values were obtained:
[1] = antimalarial activity against Dd2 strain (AID 2302;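 active = growth inhibition above 50% at the single 2 µM test dose, taken to imply half-maximal potency below 2 µM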;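 also: 0% = DMSO untreated growth and 100% = chloroquine plus artemisinin killed control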); conditions: P. falciparum Dd2 in RBCs, LDH growth readout, 72 h; at 2 µM; active compounds read high
[2] = HepG2 cytotoxicity, primary screen, cytotoxicity control for P. falciparum antimalarial project, cell-based, ATP luminescence (AID 2303;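 active = inhibition above 50%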;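 also: 0% = DMSO wells and 100% = digitonin-killed cells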); conditions: HepG2 viability, 24-48 h, at 10 µM, active compounds read high
[3] = biological target: L-lactate dehydrogenase (Plasmodium falciparum (isolate CDC / Honduras)) (UniProt Q27743); test: PfLDH activity inhibition – cell lysate, 3D7 strain, counter-screen for P. falciparum growth inhibition project (AID 2304);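 also: 0% = vehicle and 100% = reference inhibitor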; conditions: P. falciparum 3D7 crude extract, LDH APAD/NBT absorbance; at 2 µM; active compounds read high
Chain of L-lactate dehydrogenase (Plasmodium falciparum (isolate CDC / Honduras)) (Q27743 whole entry, looked up): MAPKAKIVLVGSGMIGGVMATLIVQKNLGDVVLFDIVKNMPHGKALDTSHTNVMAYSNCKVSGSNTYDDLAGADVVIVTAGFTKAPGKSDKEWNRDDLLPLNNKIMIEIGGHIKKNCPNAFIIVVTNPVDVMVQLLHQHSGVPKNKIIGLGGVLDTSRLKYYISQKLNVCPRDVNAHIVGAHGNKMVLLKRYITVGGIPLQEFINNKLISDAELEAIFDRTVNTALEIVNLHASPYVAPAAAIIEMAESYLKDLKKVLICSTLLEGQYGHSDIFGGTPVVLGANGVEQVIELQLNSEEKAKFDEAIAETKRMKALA

[4] = inhibition of 3D7 malaria parasite growth – strain 3D7 (AID 2306);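 also: 0% = DMSO wells and 100% = chloroquine plus artemisinin control wells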; conditions: P. falciparum 3D7 erythrocytic growth, LDH absorbance, 72 h; at 2 µM; active compounds read high
[5] = biological target: Calcium-dependent protein kinase 1 (Plasmodium falciparum (isolate 3D7)) (UniProt P62344); test: PfCDPK1 kinase inhibitors, biochemical, TCAMS library (AID 1159585; cut-off not given, nearly all actives have IC50 up to about 0.98 µM;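 also: inhibitors leave more ATP so luminescence rises with inhibition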); conditions: recombinant PfCDPK1, Kinase-Glo ATP depletion luminescence
Chain of Calcium-dependent protein kinase 1 (Plasmodium falciparum (isolate 3D7)) (P62344 whole entry, looked up): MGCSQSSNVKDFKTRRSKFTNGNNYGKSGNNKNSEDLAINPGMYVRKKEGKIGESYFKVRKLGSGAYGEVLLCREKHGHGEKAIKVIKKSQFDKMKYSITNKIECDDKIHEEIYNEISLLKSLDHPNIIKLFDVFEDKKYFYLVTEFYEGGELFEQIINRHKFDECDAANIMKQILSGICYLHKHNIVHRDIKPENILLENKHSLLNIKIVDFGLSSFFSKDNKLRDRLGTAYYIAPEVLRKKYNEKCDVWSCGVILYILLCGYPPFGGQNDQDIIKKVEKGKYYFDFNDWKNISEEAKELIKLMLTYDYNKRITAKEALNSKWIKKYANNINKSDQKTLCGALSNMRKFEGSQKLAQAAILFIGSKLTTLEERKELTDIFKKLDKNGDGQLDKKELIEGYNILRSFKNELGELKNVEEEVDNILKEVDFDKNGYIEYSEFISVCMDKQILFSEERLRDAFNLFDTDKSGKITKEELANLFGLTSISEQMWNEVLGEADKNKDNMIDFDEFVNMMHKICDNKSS

[6] = biological target: Plasmodium falciparum protein kinase 6 (PK6, PF3D7_1337100) (UniProt Q8IDW1); test: PfPK6 kinase inhibitors, biochemical, TCAMS library (AID 1159586); conditions: recombinant PfPK6, Kinase-Glo ATP depletion luminescence
Chain of Plasmodium falciparum protein kinase 6 (PK6, PF3D7_1337100) (Q8IDW1 1-305): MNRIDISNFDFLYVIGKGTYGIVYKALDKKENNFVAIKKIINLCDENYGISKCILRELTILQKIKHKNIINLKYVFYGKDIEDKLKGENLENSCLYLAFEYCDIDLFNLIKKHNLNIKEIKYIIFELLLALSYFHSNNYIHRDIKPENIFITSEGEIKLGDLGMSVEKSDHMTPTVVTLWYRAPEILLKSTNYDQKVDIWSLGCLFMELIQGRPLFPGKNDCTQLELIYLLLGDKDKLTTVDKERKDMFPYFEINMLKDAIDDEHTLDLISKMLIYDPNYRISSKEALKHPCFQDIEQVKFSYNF

[7] = biological target: Protein kinase 7 (PK7), Plasmodium falciparum 3D7 (PF3D7_0213400) (UniProt Q7YTF7); test: inhibition of Plasmodium PK7 catalytic activity – biochemical, TCAMS antimalarial set, Kinase-Glo luminescence (AID 1159587); conditions: recombinant PfPK7, Kinase-Glo ATP depletion luminescence
Chain of Protein kinase 7 (PK7), Plasmodium falciparum 3D7 (PF3D7_0213400) (Q7YTF7 1-343): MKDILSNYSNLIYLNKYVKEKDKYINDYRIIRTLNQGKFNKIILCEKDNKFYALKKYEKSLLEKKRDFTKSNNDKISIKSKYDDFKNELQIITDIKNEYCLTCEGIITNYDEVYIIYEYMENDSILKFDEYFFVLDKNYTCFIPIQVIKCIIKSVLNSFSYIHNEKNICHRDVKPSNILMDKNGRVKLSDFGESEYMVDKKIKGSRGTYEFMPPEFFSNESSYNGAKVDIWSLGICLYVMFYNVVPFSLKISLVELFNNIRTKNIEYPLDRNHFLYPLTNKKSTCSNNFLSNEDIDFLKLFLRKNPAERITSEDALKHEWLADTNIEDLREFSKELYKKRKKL

[8] = biological target: Calcium-dependent protein kinase 4 (Plasmodium falciparum (isolate 3D7)) (UniProt Q8IBS5); test: PfCDPK4 kinase inhibitors, biochemical, TCAMS library (AID 1159588; cut-off not given, nearly all actives have IC50 up to about 0.91 µM); conditions: recombinant PfCDPK4, Kinase-Glo ATP depletion luminescence
Chain of Calcium-dependent protein kinase 4 (Plasmodium falciparum (isolate 3D7)) (Q8IBS5 whole entry, looked up): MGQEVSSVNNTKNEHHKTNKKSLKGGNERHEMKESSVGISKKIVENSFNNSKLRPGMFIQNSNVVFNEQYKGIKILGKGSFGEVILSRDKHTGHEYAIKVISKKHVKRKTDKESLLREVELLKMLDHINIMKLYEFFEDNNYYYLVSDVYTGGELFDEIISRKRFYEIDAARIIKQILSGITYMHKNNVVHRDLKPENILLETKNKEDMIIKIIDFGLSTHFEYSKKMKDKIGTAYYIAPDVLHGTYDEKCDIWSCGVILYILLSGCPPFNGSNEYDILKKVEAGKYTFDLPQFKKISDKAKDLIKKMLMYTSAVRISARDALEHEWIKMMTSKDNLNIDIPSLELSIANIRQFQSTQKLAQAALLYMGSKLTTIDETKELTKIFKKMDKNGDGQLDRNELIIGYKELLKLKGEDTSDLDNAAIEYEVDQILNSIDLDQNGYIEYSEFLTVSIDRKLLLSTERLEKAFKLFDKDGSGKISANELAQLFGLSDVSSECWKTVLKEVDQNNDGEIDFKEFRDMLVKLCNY

CCOC(=O)c1ccc(N(CCCN(CCCN(c2ccc(C(=O)OCC)cc2)S(=O)(=O)c2ccc(C)cc2)CCc2ccc(O)cc2)S(=O)(=O)c2ccc(C)cc2)cc1
inactive: inhibition [2] -11% | inhibition [3] -1% | outcome [5] | outcome [6] | outcome [7] | outcome [8]
active: growth inhibition [1] 74% | growth inhibition [4] 96%

CN(C)C(C)(C)CN(Cc1ccc(-c2ccc(C(F)(F)F)cc2)cc1)C(=O)Cn1c(CCc2cccc(F)c2F)nc(=O)c2ccccc21
active: growth inhibition [1] 67% | inhibition [2] 64% | growth inhibition [4] 95%
inactive: inhibition [3] -3% | outcome [5] | outcome [6] | outcome [7] | outcome [8]

COc1cc2nc(N3CCN(c4cc(C)ccc4C)CC3)nc(N)c2cc1OC
active: inhibition [2] 66% | growth inhibition [4] 98%
inactive: growth inhibition [1] 12% | inhibition [3] 5% | outcome [5] | outcome [6] | outcome [7] | outcome [8]

O=C(c1ccc([N+](=O)[O-])o1)N1CCC(c2cn(Cc3cccc(F)c3)c3ccccc23)CC1
active: growth inhibition [1] 95% | growth inhibition [4] 97%
inactive: inhibition [2] 1% | inhibition [3] -2% | outcome [5] | outcome [6] | outcome [7] | outcome [8]
